# Laboratory results published in the supplement of paper PMC4022240.
# ± gives the standard deviation.
# T1: HaloTag-ATRX ADD domain (163-292)
# T1 chain: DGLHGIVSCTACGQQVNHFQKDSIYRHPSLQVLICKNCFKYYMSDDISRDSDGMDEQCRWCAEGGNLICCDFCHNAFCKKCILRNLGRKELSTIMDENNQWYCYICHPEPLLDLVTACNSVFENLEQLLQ
# How the values were obtained:
# Experiment in all cases: peptide microarray binding signal (635 nm), min-max normalized on array (fraction of array maximum); higher = stronger binding
# [1] = molecular target: T1, HaloTag-ATRX ADD domain (163-292)
# Outline: (§1)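 Binding signal is the mean intensity of triplicate spots, min-max scaled within each library. Histone 13-mer peptide–cellulose conjugates were spotted in triplicate on nitrocellulose with a Cy3 tracer and blocked overnight at 4°C. Probing lasted 1 h at 4°C, either with biotin-labelled HaloTag reader fusions (10 nM to 1 μM) and streptavidin-Alexa Fluor 647 or with rabbit histone antibodies (1:10,000 to 1:2,000) and anti-rabbit Alexa 647. An Axon GenePix 4000B read signal at 635 nm and misprints at 532 nm.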
# [2] = molecular target: HaloTag-ING2 PHD (mouse Ing2 200-280)
# Outline: as §1
# [3] = molecular target: anti-H3K4me3 antibody ab8580
# Outline: as §1
# [4] = molecular target: anti-H3K9me3 antibody ab8898
# Outline: as §1
# [5] = peptide region: H4 38-50, peptide modifications: H4K44me1 H4R45me2a, binder concentration: 1:2,000 dilution
# [6] = peptide region: H4 38-50, peptide modifications: H4K44me1 H4R45me2a, binder concentration: 1:10,000 dilution
# [7] = peptide region: H4 38-50, peptide modifications: H4K44me1 H4R45me2s, binder concentration: 1:2,000 dilution
# [8] = peptide region: H4 38-50, peptide modifications: H4K44me1 H4R45me2s, binder concentration: 1:10,000 dilution
# [9] = peptide region: H4 16-28, peptide modifications: H4R23me2a, binder concentration: 1:2,000 dilution
# [10] = peptide region: H4 38-50, peptide modifications: H4K44ac, binder concentration: 1:2,000 dilution
# [11] = peptide region: H4 38-50, peptide modifications: H4K44ac, binder concentration: 1:10,000 dilution
# [12] = peptide region: H4 38-50, peptide modifications: H4K44me2 H4R45me1, binder concentration: 1:2,000 dilution
# [13] = peptide region: H4 38-50, peptide modifications: H4K44me2, binder concentration: 1:2,000 dilution
# [14] = peptide region: H4 38-50, peptide modifications: H4K44me2, binder concentration: 1:10,000 dilution
binder,measurement,setting,value
ARRGGVKRISGLI [H4 38-50 A R R G G V Kme Rme2a I S G L I],peptide microarray binding signal,"[1]; peptide region: H4 38-50, peptide modifications: H4K44me1 H4R45me2a, binder concentration: 50 nM",0.0254 ± 0.0015
same,peptide microarray binding signal,"[1]; peptide region: H4 38-50, peptide modifications: H4K44me1 H4R45me2a, binder concentration: 500 nM",0.016 ± 0.00078
same,peptide microarray binding signal,"[2]; peptide region: H4 38-50, peptide modifications: H4K44me1 H4R45me2a, binder concentration: 10 nM",0.0305 ± 0.00031
same,peptide microarray binding signal,"[2]; peptide region: H4 38-50, peptide modifications: H4K44me1 H4R45me2a, binder concentration: 100 nM",0.0275 ± 0.00071
same,peptide microarray binding signal,[3]; [5],0.00417 ± 0.00012
same,peptide microarray binding signal,[3]; [6],0.00987 ± 0.00037
same,peptide microarray binding signal,[4]; [5],0.00331 ± 7.1e-05
same,peptide microarray binding signal,[4]; [6],0.00974 ± 0.0007
ARRGGVKRISGLI [H4 38-50 A R R G G V Kme Rme2s I S G L I],peptide microarray binding signal,"[1]; peptide region: H4 38-50, peptide modifications: H4K44me1 H4R45me2s, binder concentration: 50 nM",0.006019 ± 2.1e-05
same,peptide microarray binding signal,"[1]; peptide region: H4 38-50, peptide modifications: H4K44me1 H4R45me2s, binder concentration: 500 nM",0.00619 ± 0.00016
same,peptide microarray binding signal,"[2]; peptide region: H4 38-50, peptide modifications: H4K44me1 H4R45me2s, binder concentration: 10 nM",0.0119 ± 0.00057
same,peptide microarray binding signal,"[2]; peptide region: H4 38-50, peptide modifications: H4K44me1 H4R45me2s, binder concentration: 100 nM",0.0102 ± 0.0013
same,peptide microarray binding signal,[3]; [7],0.00185 ± 0.00022
same,peptide microarray binding signal,[3]; [8],0.00451 ± 0.00035
same,peptide microarray binding signal,[4]; [7],0.00219 ± 0.00017
same,peptide microarray binding signal,[4]; [8],0.0034 ± 0.00013
KRHRKVLRDNIQG [H4 16-28 K R H R K V L Rme2a D N I Q G],peptide microarray binding signal,"[1]; peptide region: H4 16-28, peptide modifications: H4R23me2a, binder concentration: 500 nM",0.0285 ± 0.039
same,peptide microarray binding signal,"[2]; peptide region: H4 16-28, peptide modifications: H4R23me2a, binder concentration: 100 nM",0.000425 ± 4.9e-06
same,peptide microarray binding signal,[3]; [9],7.55e-05 ± 8.5e-07
same,peptide microarray binding signal,[4]; [9],0
ARRGGVKRISGLI [H4 38-50 A R R G G V Kac R I S G L I],peptide microarray binding signal,"[1]; peptide region: H4 38-50, peptide modifications: H4K44ac, binder concentration: 50 nM",0.00298 ± 0.00042
same,peptide microarray binding signal,"[1]; peptide region: H4 38-50, peptide modifications: H4K44ac, binder concentration: 500 nM",0.002238 ± 1.9e-05
same,peptide microarray binding signal,"[2]; peptide region: H4 38-50, peptide modifications: H4K44ac, binder concentration: 10 nM",0.00477 ± 0.00013
same,peptide microarray binding signal,"[2]; peptide region: H4 38-50, peptide modifications: H4K44ac, binder concentration: 100 nM",0.00751 ± 0.00045
same,peptide microarray binding signal,[3]; [10],0.00347 ± 0.0006
same,peptide microarray binding signal,[3]; [11],0.00251 ± 5.9e-05
same,peptide microarray binding signal,[4]; [10],0.00142 ± 3.6e-05
same,peptide microarray binding signal,[4]; [11],0.00138 ± 4.9e-05
ARRGGVKRISGLI [H4 38-50 A R R G G V Kme2 Rme I S G L I],peptide microarray binding signal,"[1]; peptide region: H4 38-50, peptide modifications: H4K44me2 H4R45me1, binder concentration: 500 nM",0.00233 ± 8.5e-05
same,peptide microarray binding signal,"[2]; peptide region: H4 38-50, peptide modifications: H4K44me2 H4R45me1, binder concentration: 100 nM",0.00361 ± 0.00019
same,peptide microarray binding signal,[3]; [12],0.000491 ± 1.3e-05
same,peptide microarray binding signal,[4]; [12],0.000347 ± 9.2e-06
ARRGGVKRISGLI [H4 38-50 A R R G G V Kme2 R I S G L I],peptide microarray binding signal,"[1]; peptide region: H4 38-50, peptide modifications: H4K44me2, binder concentration: 50 nM",0.0141 ± 0.0019
same,peptide microarray binding signal,"[1]; peptide region: H4 38-50, peptide modifications: H4K44me2, binder concentration: 500 nM",0.0244 ± 0.00095
same,peptide microarray binding signal,"[2]; peptide region: H4 38-50, peptide modifications: H4K44me2, binder concentration: 10 nM",0.0118 ± 0.00032
same,peptide microarray binding signal,"[2]; peptide region: H4 38-50, peptide modifications: H4K44me2, binder concentration: 100 nM",0.0304 ± 0.0032
same,peptide microarray binding signal,[3]; [13],0.00204 ± 0.00018
same,peptide microarray binding signal,[3]; [14],0.00359 ± 0.00012
same,peptide microarray binding signal,[4]; [13],0.00169 ± 3e-05
same,peptide microarray binding signal,[4]; [14],0.00231 ± 5.5e-05
